Wnt bcat act = Wnt/beta-catenin pathway activation; Wnt/beta-catenin reporter cell assay, activator, plate reader; activation, % at 9.35 µM; 1.2% of 300,000 active; in the data active = activation above about 30%, passing the limit was not always enough; inconclusive = no clear call, values can overlap the other calls
esBAF inh = SWI/SNF esBAF complex inhibition; mouse ES cells, Bmi1-luciferase knock-in reporter, 24 h; 100% = twice the neutral-well signal; reporter increase, % at 12.5 µM; 2% of 350,000 active; AID 602393; in the data active = activation above about 40%; inconclusive = no clear call, values can overlap the other calls;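 note: a rise in the Bmi1 reporter signal indicates esBAF inhibition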
HSF-1 act = increases HSF-1 driven luciferase reporter signal | activation, % at 9 µM | NIH3T3-HGL HSF-1 luciferase reporter, MG132, 8 h; 100% = twice DMSO control signal | 1.7% of 300,000 active;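 active = mean replicate activation of at least 50% with a set share of replicates each reaching 50%; inconclusive = only one of those two conditions met; inactive = mean below 50% and too few replicates reaching it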
HSF1 inh = HSF1 inhibition | activity change, negative = inhibition, % at 7.5 µM (by protocol) | AID 2098 | 0.77% of 300,000 active | NIH3T3-HGL HSE-luciferase, MG132-induced, luminescence 8 h; hits give low values;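 active = more than half of replicate wells show activity change below -50%, luminescence cut by over half; inconclusive = some wells, but at most half, below -50%; inactive = no replicate well below -50%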;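 note: luciferase reports HSF-1 transcriptional activity via heat shock element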
MITF act = increases MITF-driven TRPM1 promoter luciferase signal; SK-MEL-5 TRPM1-promoter luciferase, 24 h; % of positive control, neutral wells = 0; activation, % at 12.5 µM; 0.75% of 300,000 active;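 active = mean activation of at least 80% with every replicate also reaching 80%; inconclusive = mean reaches 80% but some replicate falls short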
A number is an active result. Only some compounds are listed: those with a hit (about 3.9% of all), similar ones and a draw of the others.

Results for CC(C)(C)C(=O)OCc1nc(-c2ccc3c(c2)OCCO3)cs1 ?
Wnt bcat act: inactive; esBAF inh: inactive; HSF-1 act: inactive; HSF1 inh: -52; MITF act: inactive

How did CC1CN(C(=O)c2ccc(COc3ccc(C(C)C)cc3)o2)CC(C)O1 (configuration not stated) do in these assays?
Wnt bcat act: inactive; HSF-1 act: 60; HSF1 inh: inactive

How did Cc1ccc(S(=O)(=O)Nc2ccc3c(c2)CC(=O)N([C@@H](C)CO)C[C@H](C)[C@H](CN(C)S(=O)(=O)c2ccc(F)cc2)O3)cc1 do in these assays?
esBAF inh: inactive

How did Cc1noc(C)c1NC(=O)N(C)C[C@H]1Oc2c(NS(=O)(=O)c3c(C)noc3C)cccc2C(=O)N([C@@H](C)CO)C[C@H]1C do in these assays?
esBAF inh: inactive

What do the screens show for `CNc1nc(Cl)nc(Nc2ccccc2)n1`?
Wnt bcat act: inactive; HSF-1 act: inactive; HSF1 inh: inactive; MITF act: inactive

What do the screens show for `CCOC(=O)C1(CC2CCCCO2)CCN(Cc2cc(F)ccc2-n2cccn2)CC1` (configuration not stated)?
Wnt bcat act: inactive; esBAF inh: inactive; HSF-1 act: inactive; HSF1 inh: inactive; MITF act: inactive

How did O=c1nc(/C=C/c2cc([N+](=O)[O-])ccc2Cl)cc(C(F)(F)F)[nH]1 do in these assays?
esBAF inh: inactive; HSF-1 act: 75; HSF1 inh: inactive; MITF act: inactive

How did Cc1noc(C)c1NC(=O)N(C)C[C@H]1Oc2ccc(NS(=O)(=O)c3cn(C)cn3)cc2CC(=O)N([C@@H](C)CO)C[C@@H]1C do in these assays?
esBAF inh: inactive

How did CCOC(=O)c1ccc(Oc2nc(NC)nc(Nc3ccccc3)n2)cc1 do in these assays?
esBAF inh: inactive; HSF-1 act: inactive; HSF1 inh: -57

How did CCOC(=O)c1ccc(Oc2nc(OC)nc(N(C)C)n2)cc1 do in these assays?
Wnt bcat act: inactive; esBAF inh: inactive; HSF-1 act: inactive; HSF1 inh: inactive

Results for CO[C@H]1CN(C)C(=O)c2ccc(NC(=O)Nc3ccc(Cl)cc3)cc2OC[C@H](C)N(C(=O)Nc2c(C)noc2C)C[C@H]1C ?
esBAF inh: inactive

How did CCCC#Cc1cnc2c(c1)C(=O)N([C@H](C)CO)C[C@@H](C)[C@H](CN(C)C(=O)Nc1c(C)noc1C)O2 do in these assays?
esBAF inh: inactive

What do the screens show for `O=C(CN1CCOCC1)NCC[C@@H]1CC[C@@H](NC(=O)Nc2ccc(Cl)cc2)[C@@H](CO)O1`?
esBAF inh: inactive

Results for N#C[C@H]1[C@H](c2ccc(C3=CCCC3)cc2)[C@@H](CO)N1C(=O)C1CCOCC1 ?
esBAF inh: inactive

Results for CC(Sc1nc(-c2ccccc2)cc(C(F)(F)F)n1)C(=O)Nc1sc2c(c1C#N)CCC2 (configuration not stated) ?
Wnt bcat act: inactive; HSF-1 act: 57; HSF1 inh: inactive; MITF act: inactive

Results for N/C(=N\OC(=O)c1ccc(F)cc1)c1ccc(Br)cc1 ?
Wnt bcat act: 44; esBAF inh: 56; HSF-1 act: inactive; HSF1 inh: inactive; MITF act: inactive

How did Nc1c(C(=O)c2ccc(Cl)cc2)sc2nsc(SCCN3CCOCC3)c12 do in these assays?
Wnt bcat act: inactive; esBAF inh: inactive; HSF-1 act: inactive; HSF1 inh: inactive; MITF act: inactive

Results for CCCC(=O)Nc1ccc2c(c1)C(=O)N(C)[C@H]1CC[C@H](CC(=O)N3CCc4ccccc4C3)O[C@H]1CO2 ?
esBAF inh: inactive

How did COc1ccccc1Oc1ncnc2c1cnn2-c1ccccc1 do in these assays?
Wnt bcat act: inactive; esBAF inh: 73; HSF-1 act: inactive; HSF1 inh: inactive; MITF act: 91

How did Cc1ccc(OCC(=O)Nc2ccccc2[N+](=O)[O-])c(Br)c1 do in these assays?
Wnt bcat act: 64; HSF-1 act: 55; HSF1 inh: inactive; MITF act: inactive

Results for O=C(OCC(=O)N1CCN(C(=O)c2ccco2)CC1)c1sc2cc(F)ccc2c1Cl ?
Wnt bcat act: inactive; esBAF inh: inactive; HSF-1 act: inactive; HSF1 inh: -55; MITF act: inactive

How did Cc1ccc2c(c1)c(C)c(C)n2CC(O)Cn1nc(C)c(Br)c1C (configuration not stated) do in these assays?
esBAF inh: inactive; HSF-1 act: 57; HSF1 inh: inactive; MITF act: inactive

How did O=C1S/C(=C\c2cccs2)C(=O)N1c1ccc(O)cc1 do in these assays?
Wnt bcat act: 44; esBAF inh: 50; HSF-1 act: inactive; HSF1 inh: inactive; MITF act: 98

What do the screens show for `O=S(=O)(c1ccc2c(c1)C(=NO)c1cc(S(=O)(=O)N3CCCCC3)ccc1-2)N1CCCCC1`?
Wnt bcat act: inactive; esBAF inh: inactive; HSF-1 act: inactive; HSF1 inh: -94.3

How did COC(=O)C1=C(COc2ccccc2)NC(=O)NC1c1ccc(Cl)cc1 (configuration not stated) do in these assays?
Wnt bcat act: inactive; HSF-1 act: 53; HSF1 inh: inactive

Results for CCOC(=O)c1c(-c2ccc(C)o2)csc1NC(=O)CSc1nnc(C)s1 ?
Wnt bcat act: inactive; esBAF inh: inactive; HSF-1 act: inactive; HSF1 inh: inactive; MITF act: inactive

Results for COc1cccc(S(=O)(=O)N2C[C@@H](O)COC[C@H]3O[C@H](CC(=O)N4CCN(C)CC4)CC[C@@H]32)c1 ?
esBAF inh: inactive

What do the screens show for `CC(=O)Oc1ccccc1/C=C/c1ccc2ccccc2[n+]1C`?
Wnt bcat act: inactive; esBAF inh: 65; HSF-1 act: inactive; HSF1 inh: inactive; MITF act: inactive

How did CCS(=O)(=O)c1ccc2oc(Nc3ccccc3Cl)nc2c1 do in these assays?
Wnt bcat act: inactive; esBAF inh: inconclusive; HSF-1 act: inactive; HSF1 inh: inactive; MITF act: inactive

What do the screens show for `COc1cc(/C=N/NC(=O)c2nnn(-c3nonc3N)c2C)ccc1OCc1ccc(Cl)cc1`?
Wnt bcat act: inactive; esBAF inh: 56

How did CO[C@@H]1CN(C)C(=O)c2ccc(NC(=O)C3CC3)cc2OC[C@H](C)N(C(=O)C2CCCCC2)C[C@H]1C do in these assays?
esBAF inh: inactive

What do the screens show for `Fc1ccc(/C=N/NC(=S)Nc2ccc(Cl)cc2)cc1F`?
Wnt bcat act: inactive; esBAF inh: inactive; HSF-1 act: 56; HSF1 inh: inactive; MITF act: inactive

How did Cn1c(COc2ccccc2Br)nc2ccccc21 do in these assays?
Wnt bcat act: inactive; esBAF inh: inconclusive; HSF-1 act: 70; HSF1 inh: inactive

Results for CCOc1ccccc1NC(=O)CCS(=O)(=O)c1cccs1 ?
Wnt bcat act: inactive; esBAF inh: inactive; HSF-1 act: inactive; HSF1 inh: -89; MITF act: inactive

What do the screens show for `Cc1cccnc1Nc1nc(-c2ccccn2)cs1`?
esBAF inh: inactive; HSF-1 act: 350; HSF1 inh: inactive; MITF act: inactive

How did COc1cc(/C=N/NC(=O)c2cccc([N+](=O)[O-])c2)ccc1OCc1ccc(C)cc1 do in these assays?
Wnt bcat act: inconclusive; esBAF inh: 56; HSF-1 act: 68; HSF1 inh: inactive; MITF act: inactive

Results for Nc1c(C(=O)Nc2nc3ccccc3s2)sc2nc(-c3cccs3)ccc12 ?
Wnt bcat act: inactive; esBAF inh: inactive; HSF-1 act: inactive; HSF1 inh: inactive; MITF act: inactive

Results for Cc1ccc(S(=O)(=O)Nc2ccc3c(c2)CC(=O)N([C@H](C)CO)C[C@@H](C)[C@@H](CN(C)Cc2ccc(Oc4ccccc4)cc2)O3)cc1 ?
esBAF inh: inactive

How did COc1ccc(OCc2cc(C(=O)N3CCC(OC)CC3)no2)c2ccccc12 do in these assays?
Wnt bcat act: inactive; esBAF inh: 70; HSF-1 act: inactive; HSF1 inh: inactive; MITF act: inactive

What do the screens show for `CC(C)CC#Cc1ccc2c(c1)O[C@@H](CN(C)C(=O)CC1CC1)[C@@H](C)CN([C@H](C)CO)S2(=O)=O`?
esBAF inh: inactive

Bioassay records (PubChem)
